Measured values: PMC4336329 (PLoS ONE, 2015)
Screen size: about 310,000 compounds; about 14,000 (4.5%) showed an effect of 50% or more. Effects have a minus sign here. The entries come from a sample that favours strong results as a whole.

target: human ether-à-go-go-related gene (hERG) potassium channel (human, UniProt Q12809); experiment: primary screen, population patch clamp on CHO cells stably expressing hERG; higher = less effect of the substance
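Note: peak tail current of the secondary pulse compared with the same well before compound.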

human ether-à-go-go-related gene (hERG) potassium channel, sequence (Q12809 whole entry, looked up): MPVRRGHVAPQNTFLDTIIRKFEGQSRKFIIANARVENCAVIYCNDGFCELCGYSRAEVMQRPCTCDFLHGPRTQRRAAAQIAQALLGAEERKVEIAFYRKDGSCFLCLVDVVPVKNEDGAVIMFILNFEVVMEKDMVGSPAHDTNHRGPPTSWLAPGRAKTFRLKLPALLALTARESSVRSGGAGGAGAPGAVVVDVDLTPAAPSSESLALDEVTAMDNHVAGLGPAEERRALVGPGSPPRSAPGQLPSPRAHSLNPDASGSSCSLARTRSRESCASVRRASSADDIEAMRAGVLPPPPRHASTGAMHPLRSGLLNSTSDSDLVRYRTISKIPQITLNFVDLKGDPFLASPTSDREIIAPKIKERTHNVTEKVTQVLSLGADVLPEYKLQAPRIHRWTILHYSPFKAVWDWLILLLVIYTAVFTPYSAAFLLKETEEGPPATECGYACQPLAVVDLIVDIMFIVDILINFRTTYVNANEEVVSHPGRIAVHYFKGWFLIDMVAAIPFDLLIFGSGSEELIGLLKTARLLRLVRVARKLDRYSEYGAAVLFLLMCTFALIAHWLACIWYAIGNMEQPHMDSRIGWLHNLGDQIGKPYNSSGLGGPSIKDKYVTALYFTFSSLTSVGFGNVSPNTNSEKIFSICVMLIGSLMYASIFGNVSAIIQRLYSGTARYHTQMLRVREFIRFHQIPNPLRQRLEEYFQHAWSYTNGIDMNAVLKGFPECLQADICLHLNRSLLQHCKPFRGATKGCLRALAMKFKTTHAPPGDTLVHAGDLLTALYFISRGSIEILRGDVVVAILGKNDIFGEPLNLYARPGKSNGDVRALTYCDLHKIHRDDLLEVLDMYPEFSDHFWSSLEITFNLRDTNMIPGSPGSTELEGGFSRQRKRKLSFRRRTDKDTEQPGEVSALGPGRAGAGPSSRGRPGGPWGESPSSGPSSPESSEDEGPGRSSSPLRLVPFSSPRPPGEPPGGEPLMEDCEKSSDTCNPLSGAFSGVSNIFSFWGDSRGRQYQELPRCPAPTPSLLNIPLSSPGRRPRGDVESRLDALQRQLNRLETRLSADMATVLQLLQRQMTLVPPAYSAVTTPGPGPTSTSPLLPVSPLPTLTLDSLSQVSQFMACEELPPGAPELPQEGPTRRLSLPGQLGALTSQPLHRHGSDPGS

Structure (SMILES)	hERG current change (%, negative = inhibition) at 10uM [%]
CCN(c1ccccc1)P(=O)(Nc1ccccc1)Nc1ccccc1	0.944
Cc1ccc(C2C3=C(CCCC3=O)Nc3c2c(C)nn3-c2ccccn2)o1 (stereo not shown)	1.07
O=C(C1CCCN(S(=O)(=O)c2cccs2)C1)N1CCC(N2CCCCC2)CC1 (stereo not shown)	-61.7
Cc1sc2ncnc(NCC3(N4CCOCC4)CCCCC3)c2c1C	-71.1
COc1ccc(CCn2c(-c3ccccc3)nc3c(c(=O)c4ccccc4n3C)c2=O)cc1	11.3
CCC1CCCCN1C(=O)C(=O)c1cn(CC(=O)N(CC)CC)c2ccccc12 (stereo not shown)	21
O=C(Nc1ccccc1C(=O)N1CCCCC1)c1ccccc1C(F)(F)F	27.6
O=C(NCCc1cccnc1)C1CCC(=O)N(Cc2cccc(C(F)(F)F)c2)C1 (stereo not shown)	-8.64
CCC1C(=O)C(C)(C)C(=O)OC1c1ccc([N+](=O)[O-])cc1 (stereo not shown)	-7.26
CCOC(=O)N1CCN(C(=O)COC(=O)C2CCN(S(=O)(=O)c3c(C)c(C)cc(C)c3C)CC2)CC1	-51.9
COc1cccc(C2C3=C(Nc4[nH]n(-c5ccccc5)c(=O)c42)c2ccccc2C3=O)c1 (stereo not shown)	9.64
C=CCn1c(SCC(=O)Nc2ccccc2F)nc2ccccc2c1=O	5.56
C/C(=N/NC(=O)CN1CCN(S(=O)(=O)c2ccc(C)cc2)CC1)c1ccco1	-53.7
Cc1ccc(OCCCCn2ccnc2C)c(C)c1.O=C(O)C(=O)O	-64.1
Cn1c(SCCOc2ccc(F)cc2)nnc1-c1ccncc1	-44.4
O=C(O)CCC(C(=O)O)n1c(O)c(C2=c3ccccc3=NC2=O)sc1=S (stereo not shown)	20.5
C=CCn1c(C)cc(C(=O)CSc2nnc(NCc3ccccc3)s2)c1C	-8.54
Cc1ccc(C(=O)Nc2ccc3c(c2)OCO3)cc1Cl	19.7
Cc1ccc(OCCCCN2CCC(C)CC2)cc1.O=C(O)C(=O)O	-23.4
CS(=O)(=O)Nc1cccc(C2=NN(S(=O)(=O)c3ccccc3)C(c3cccs3)C2)c1 (stereo not shown)	-1.94
CC(=O)Nc1sc(NC(=O)c2ccccc2)nc1-c1cccs1	0.00438
COc1ccccc1Nc1nc(N)nc(CN2CCCCCC2)n1	-57.7
COc1ccc(C2CC(c3ccc(F)cc3)Nc3nc(N)nn32)cc1 (stereo not shown)	-27
N#CC(c1ccccc1)N(CCCCl)C(=O)c1ccccc1 (stereo not shown)	-18.9
O=C(COc1ccc(Br)cc1Cl)NC(=S)N1CCc2ccccc21	21.7
O=C(CN1CCC(NC(=O)Nc2ccc(F)cc2)CC1)Nc1ccccc1[N+](=O)[O-]	-51
Nc1ccc2nc(SCC(=O)c3ccccc3)sc2c1	9.11
CC(C)CCNC(=O)C1CC2Cn3c(nc4cc(Cl)c(Cl)cc43)C2N1C (stereo not shown)	-56

Structure (SMILES)	hERG current change (%, negative = inhibition) at 10uM [%]
O=C(NC1CCN(Cc2ccccc2)CC1)C1CCCN(S(=O)(=O)c2cccc3nonc23)C1 (stereo not shown)	-55.9
S=C(NC1CC1)SCc1ccco1	-11.5
Cc1ccc(-c2nn(C)c(=O)c3ccccc23)cc1CN1CCOCC1	-1.21
CCOC(=O)C1CCN(c2c(N3CCN(Cc4ccccc4)CC3)c(=O)c2=O)CC1	-73.4
CC1CCN(C(=O)C2CCN(S(=O)(=O)c3ccc(-n4cnnn4)cc3)CC2)CC1	-13.7
O=C(NCc1ccccc1)c1cccc(OCC(=O)N2CCN(C(=O)c3ccco3)CC2)c1	-41.1
O=C(CSc1ccc2nnc(-c3ccccn3)n2n1)NCc1ccco1	-63.1
CCCNC(=O)c1cccc(Cn2nc(C)c(Br)c2C)c1	-6.12
Cc1cccc(-c2ncc(CN3CCN(CC(C)C)C(CCO)C3)cn2)c1 (stereo not shown)	-47.9
O=C(COC(=O)c1cccs1)Nc1ccc(F)c(F)c1	12.2
Cc1ccc(S(=O)(=O)CCNC(=O)Cc2ccccc2)cc1	26.9
Cc1ccccc1SCC(=O)N1CCN(c2ccc(C(F)(F)F)cn2)CC1	-38
COc1cc(NS(=O)(=O)c2ccc(NC(=O)C3CCCO3)cc2)nc(OC)n1 (stereo not shown)	6.87
Cc1ccc(-n2nnnc2SCC(=O)NNC(=O)c2ccco2)c(C)c1	-4.35
Cc1cccc(C)c1NC(=S)N1CCOCC1	9.99
O=C(OCC(=O)N1CCCc2ccccc21)c1cc(Br)ccc1O	12.4
CCN(CC)S(=O)(=O)c1ccc2nc(CCl)[nH]c2c1	-16.7
CC(=O)c1ccc(NC(=O)C2C3C=CC(C3=C(c3ccccc3)c3ccccc3)C2C(=O)O)cc1 (stereo not shown)	2.53
Cc1cccc(CC(=O)NCCS(=O)(=O)N2CCN(c3cccc(Cl)c3)CC2)c1	-20.2
O=C(COc1ccc(S(=O)(=O)NC2CCCCC2)cc1)NC1CCCCC1	-54.1
COc1cc(C(=O)NCC(=O)NC(C)c2ccc(-n3ccnc3)cc2)cc(OC)c1OC (stereo not shown)	-3.06
COc1ccc(C(=O)N2CCN(Cc3ccccn3)CC2)cc1.O=C(O)C(=O)O	-5.82
O=C(CN1CCN(Cc2ccc3c(c2)OCO3)CC1)NCC(F)(F)F	5.34
Cc1cc2nc3n(c2cc1C)CC1CC(C(=O)NCCC(C)C)N(C)C31 (stereo not shown)	1.81
O=C(CN1CCNC(=O)C1)NCCc1ccc(Cl)cc1Cl	1.45
CCOc1ccccc1CN1CCCC(C(=O)Nc2cccc(-n3cccn3)c2)C1 (stereo not shown)	-69.5
CCOC(=O)c1csc(NC(=O)c2ccc(S(=O)(=O)N(C)C)cc2)n1	-20.9
